Experimental data reported in PubChem BioAssay AID624305 (National Center for Advancing Translational Sciences (NCATS), 2012).
Inconclusive results are not listed. Calls of active or inactive are those of the source. The call rests on the fitted dose curve; in most records, active means well fitted activation curve with a large enough effect; inconclusive means small, poorly fitted or top-dose-only effect; inactive means no such curve, though single readings can be large or run the other way.

Assay: qHTS assay for re-activators of p53 using a Luc reporter: Hit Validation; further: nearly all actives have a fitted effect of over 75% in size; on activation: 0% is about no effect
Details: p53-responsive luciferase reporter cells, luminescence, H1299 line expressing heat-sensitive Ala138Val p53; series mostly up to 46.1 µM
Method in brief: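 H1299 (p53-null) cells stably carrying p53-A138V and a BP100-luciferase reporter, 1000 cells/well, treated 24 h at 37 deg C. Compounds at several concentrations, 1:5 dilution; nocodazole control; luminescence read after 10 min with detection reagent.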
Potency means the concentration at half of the fitted maximal effect.

Potency, active:
Cc1ccc(C(=O)Nc2cnc3sc(C)nn3c2=O)cc1 6.51 µM, O=C(NC(=S)Nc1cccc(O)c1)C1CCCCC1 14.6 µM, N=C1C(c2nc3ccccc3s2)=C(O)CN1Cc1ccccc1 14.6 µM, C(=C\c1nc(-c2ccccc2)no1)/c1ccccc1 2.31 µM, Clc1ccc(OCc2nc(-c3ccncc3)no2)c(Cl)c1 8.2 µM, Cc1cc(NC(=O)c2ccc3nccnc3c2)ccc1Br 4.11 µM, O=C(N/N=C1\CCc2ccccc21)c1ccccc1O 1.03 µM, Cc1ccc2c(c1)sc1nc(=O)n(-c3cccc(Cl)c3)c(=O)n12 8.2 µM, c1ccc(-c2ccc(-c3ccccn3)nn2)nc1 0.082 µM

Potency, inactive:
O=C(CC(Nc1ccc(F)cc1)C(=O)OCC(=O)c1cccs1)c1ccccc1 (stereo not given), O=C(Nc1nnc(-c2cccs2)o1)c1cccc(Oc2ccccc2)c1, CC12CCC(C(=O)N(CSC(=S)N/N=C\c3ccccc3O)C1=O)C2(C)C (stereo not given), O=C(Nc1ccc(-c2nc3cc(Cl)ccc3c(=O)o2)cc1)c1ccco1, O=C1CCCC(O)=C1N=Nc1c(Cl)cc(Cl)cc1Cl, CCC(Sc1nc2ccccc2c(=O)n1CCN1CCOCC1)C(=O)NCc1cccnc1 (stereo not given), c1ccc(Oc2cc(-n3cncn3)ncn2)cc1, Cc1ccsc1/C=C(\C#N)C(=O)Nc1c(C)n(C)n(-c2ccccc2)c1=O, CC(C)CNC(=S)Nc1ccc(Oc2ccccc2)cc1, CCc1nnc(NC(=O)CCC(=O)Nc2ccccc2)s1

activation, inactive:
OCCNc1nc(NCc2ccccc2)c2ccccc2n1 -3.8% [at 9.22 µM]
